# Bioassay records from PubChem BioAssay.
# Rows were chosen to be rich in hits. Some 19% of all compounds tested hit in one or more screens of this group.
# TDP1 cell noCPT = qHTS for Inhibitors of human tyrosyl-DNA phosphodiesterase 1 (TDP1): qHTS in cells in absence of CPT | DT40 Tdp1-/- hTDP1 cells, no CPT, ATP luminescence, 48 h | Potency, µM (doses to about 46.2 µM), actives largely listed as inhibitors | hit rate 15% among 420,000 | AID 686978, 2013; note: nearly all actives have a fitted effect of over 55% in size
#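 Chicken DT40 Tdp1-/- cells complemented with human TDP1, screened without camptothecin (DMSO vehicle only), 400 cells/well. Compounds pin-transferred, cells incubated at 37 °C for at least 48 hr. Growth read as ATP-dependent luminescence (CellTiter-Glo, 30 min at RT).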
# DT40 TDP1 CPT = DT40-hTDP1 cell growth loss with CPT. hit rate 12% among 420,000. Potency, µM (highest dose often 46.2 µM), usual class: inhibitors. AID 686979. chicken DT40 Tdp1-/-;hTDP1 cells + 20 nM CPT, ATP luminescence, 48 h; note: nearly all actives have a fitted effect of over 55% in size
#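 Chicken DT40 Tdp1-/- cells stably complemented with human TDP1 were seeded at 400 cells/well in medium containing 20 nM camptothecin, exposed to pin-transferred compounds, and grown at 37 °C for at least 48 hr. Viability was read as ATP luminescence.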
# Giardia kill = Giardia lamblia killing | Giardia lamblia trophozoite viability | activity change, % at 7.66 µM, hits read low | hit rate 0.15% among 340,000 | AID 540267; in the data active = activity change below about -80%; inconclusive = between about -30% and that limit;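 note: parasites exposed to compound for two days anaerobically before the ATP read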
#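 Trophozoites 100 cells/well + cpd; 48 hrs, 37 deg C, anaerobic. ATPLite 1-Step added, 15-30 min RT, luminescence read (ATP-based viability).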
# ELG1 DNA repair = inhibitors of ELG1-dependent DNA repair in HEK293T cells; Potency, µM (titrated, usually from 46.1 µM), usual class: inhibitors; HEK293T ELG1-luciferase reporter, luminescence, 16 h; DNA damage induced by 5-fluorouridine; hit rate 2.3% among 330,000; note: nearly all actives have a fitted effect of over 55% in size
#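 Step one: seed 2,000 cells per well. Step two: pin-transfer compound or DMSO alongside 5-fluorouridine. Step three: incubate 16 hr, 37 °C, 5% CO2. Step four: add ONE-Glo, wait 30 min, read luminescence.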
# TDP1 block = TDP1 (human) enzyme inhibition | Q9NUW8 | AID 485290 | hit rate 0.28% among 350,000 | Potency, µM (titrated, usually from 130 µM), usual class: inhibitors | recombinant TDP1, AlphaScreen DNA substrate cleavage; note: nearly all actives have a fitted effect of over 40% in size
# Target sequence (Q9NUW8 whole entry, looked up): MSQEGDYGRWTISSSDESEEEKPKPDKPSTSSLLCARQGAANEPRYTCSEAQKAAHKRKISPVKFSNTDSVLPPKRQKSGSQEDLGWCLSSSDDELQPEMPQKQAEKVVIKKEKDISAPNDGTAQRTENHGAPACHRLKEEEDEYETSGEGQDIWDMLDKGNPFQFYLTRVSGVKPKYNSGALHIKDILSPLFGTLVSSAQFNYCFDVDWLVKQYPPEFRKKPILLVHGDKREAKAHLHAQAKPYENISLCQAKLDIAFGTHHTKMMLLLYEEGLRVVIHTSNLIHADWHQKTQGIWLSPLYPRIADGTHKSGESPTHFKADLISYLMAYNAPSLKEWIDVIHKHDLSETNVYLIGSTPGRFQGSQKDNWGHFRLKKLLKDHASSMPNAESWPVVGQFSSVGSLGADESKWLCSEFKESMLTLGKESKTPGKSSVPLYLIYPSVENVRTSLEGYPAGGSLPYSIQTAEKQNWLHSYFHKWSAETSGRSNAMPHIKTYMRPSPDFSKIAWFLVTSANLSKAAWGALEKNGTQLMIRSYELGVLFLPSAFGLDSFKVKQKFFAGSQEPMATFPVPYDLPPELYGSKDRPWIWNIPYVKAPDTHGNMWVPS
#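 Compounds were preincubated with Tdp1 (1 nM final) for 15 min at room temperature before substrate (15 nM final) started a 5 min reaction; beads (10 ug/ml final) were then added for 10 min before AlphaScreen detection.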
# IL1B secr inh = blocks inflammasome-driven IL-1 beta release; THP-1 LPS/ATP IL-1B secretion, AlphaLISA, 16 h; active compounds read low; activity change, % at 57.5 µM; hit rate 4.7% among 360,000; in the data active = activity change below about -50%; inconclusive = mostly about -30% to -49%
#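 THP-1 cells pretreated 1 hr with compounds (up to 57.5 uM final), then stimulated with LPS (250 ng/mL final) plus ATP (1.25 mM final); secreted IL-1B measured by AlphaLISA after 16 hr, decreased signal indicating inhibition.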
# A number is an active result; n = inactive; u = inconclusive; x = no result shown; [ ] = dose if it differs, or a comment. Unless noted, calls come from the whole dose curve; as a rule, active = well fitted curve in the direction sought with a large enough effect; inconclusive = small, poorly fitted or top-dose-only effect, or another doubt; inactive = no such curve, though single readings can be large; an effect the other way counts as inactive or inconclusive.
SMILES,TDP1 cell noCPT,DT40 TDP1 CPT,Giardia kill,ELG1 DNA repair,TDP1 block,IL1B secr inh
Cc1cccc2sc(NC(=O)CCNS(=O)(=O)c3cccc4nonc34)nc12,18µM,u,n,u,n,u
COc1cc(CCNC(C)=O)c(C(=O)/C=C/c2cccc(OC)c2OC)cc1OC,n[9.04 µM],n[9.04 µM],x,x,n,x
CCOC(=O)C1(CCCc2ccccc2)CCN(C(=O)C2CCCN(C(N)=O)C2)CC1 (configuration not stated),n,n,u,n,n,n
O=C(Nc1ccc(Cl)cc1)c1cnn2c1NC(c1ccccc1)=CC2c1ccccc1 (configuration not stated),u,u,x,x,n,x
CCOC(=O)[C@H]1[C@H]2COc3ccc(Br)cc3[C@@H]2N2C(=O)N(c3ccc(F)cc3)C(=O)[C@@]12C,u,18µM,n,n,n,n
COc1ccc(OC)c(CN2CCN(C(=O)c3ccc(S(=O)(=O)N4CCCCCC4)cc3)CC2)c1,21µM,u,x,x,x,u
O=C(NCc1ccc(F)cc1F)[C@@H]1CCCN1C(=O)[C@@H]1CCCN1C(=O)c1ccccc1,n,n,x,x,x,-95
c1ccc(-n2cnnc2SCc2nc3ccccc3s2)cc1,n,n,n,u,n,n
COc1ccc(C2C(C(=O)Nc3cc(OC)c(OC)c(OC)c3)c3ccccc3C(=O)N2C)cc1 (configuration not stated),1.8µM,1.5µM,n,n,n,n
COc1ccccc1-c1c(C)[nH]n2c(=O)c(Cc3ccccc3)c(C)nc12,u,u,n,u,n,n
CCc1ccc(-c2cc(C)no2)cc1S(=O)(=O)N1CCN(c2ccc(OC)cc2)CC1,u,21µM,n,n,n,n
COCCCn1c(C(=O)N2CCOCC2)cc2c(=O)n3cccc(C)c3nc21,n,n,n,x,x,n
CCc1ccc(CNC(=O)c2cccc(-n3c(C)nc4cccnc43)c2)cc1,16µM,13µM,x,x,n,x
COc1ccc(CCNC(=S)N2CCN(S(=O)(=O)c3ccccc3F)CC2)cc1,u,u,n,u,n,n
CC(=O)c1cccc(NC(=O)COc2nsnc2N2CCOCC2)c1,u,u,n,u,n,n
CCC1(c2ccccc2)NC(=O)NC1=O (configuration not stated),x,x,x,x,n,x
OCCN1CCN(CC/C=C2/c3ccccc3Sc3ccc(C(F)(F)F)cc32)CC1,9.44µM,20.6µM,n,n,n,u
CCOC(=O)[C@@H]1[C@H]2COc3ccc(Br)cc3[C@@H]2N2C(=O)N(c3ccc(C(F)(F)F)cc3)C(=O)[C@@]12C,23µM,21µM,n,n,x,n
CCC(OCC(O)CN1CCN(CCN2C(=O)c3cccc4cccc(c34)C2=O)CC1)c1ccccc1 (configuration not stated),6.5µM,10µM,n,21µM,n,-92
CCOc1ccccc1N1CCN(C(=O)/C=C/c2cccc([N+](=O)[O-])c2)CC1,u,u,n,n,n,n
O=C1c2ccccc2C(=O)N1CCCCN(C(=O)c1ccco1)c1ccc(Cl)cc1,u,u,n,u,n,n
COc1ccc(CNC(=O)Cc2csc(NC(=O)Nc3ccccc3OC)n2)cc1,14.6µM,u,n,u,n[0.505 µM],u
CC(=O)NNc1nc(-c2ccccc2)cs1,u,21µM,n,n,n,n
O=C(NC(=S)N(CCc1ccccc1)CCc1ccccc1)c1ccco1,11.6µM,18.4µM,n,n,n,n
